Source: PubChem BioAssay (NCATS)
Values without a mark were called inactive. Records with an inconclusive call do not appear. Entries that show only a call come without a potency. Activity calls are given as the source filed them. Unless noted, calls come from the whole dose curve; as a rule, active = well fitted curve in the direction sought with a large enough effect; inconclusive = small, poorly fitted or top-dose-only effect, or another doubt; inactive = no such curve, though single readings can be large; an effect the other way counts as inactive or inconclusive.

Experiments:
[1] = target: Lysosomal acid glucosylceramidase (Homo sapiens) (UniProt P04062); experiment: Glucocerebrosidase-p2 (AID 348; in the data active = potency below about 10 µM; note: potency is the fitted concentration of half-maximal effect); conditions: purified GBA, blue fluorogenic substrate, 40 min
In short: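 Compounds titrated from 0.6 nM upwards against 0.2 nM enzyme in pH 5.9 citric acid/KH2PO4, taurocholate, tween-20; blue fluorogenic substrate 80 uM, 40 min room temperature, stopped and read Ex 365/Em 440 for AC50.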

[2] = AP1 Signaling Pathway (AID 357; active = well fitted curve in either direction with a large enough effect, not every such curve was filed as active;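 note: ME-180 reporter cells stimulated with EGF at its EC50 level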); conditions: ME-180 AP-1-bla reporter, EGF-induced, beta-lactamase ratio, 5 h; at 7.69 µM (top of the series) unless noted
In short: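 Cells are seeded overnight, exposed to compound titrations and an EC50 level of EGF for 5 hours at 37 °C, then loaded with CCF4 dye for 2.5 hours. Beta-lactamase activity under the AP-1 element is read as a blue/green ratio.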

[3] = target: Cytochrome P450 1A2 (Homo sapiens) (UniProt P05177); experiment: p450-cyp1a2 (AID 410; calls by dose curve; note: potency is the fitted concentration of half-maximal effect); conditions: recombinant CYP1A2, luciferin-ME demethylation, luminescence; series mostly up to 57 µM
In short: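 Human CYP1A2 (20nM) demethylated Luciferin-ME at its Km (100uM) in 100mM KPO4. After 10 min compound preincubation, NADPH regeneration ran the reaction 60 min at room temperature. Luciferin was read by luminescence, normalized to 57 uM furafylline.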

[4] = Stat Signaling Pathway (AID 446; active = well fitted curve in either direction with a large enough effect, not every such curve was filed as active;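 note: ME-180 cervical cancer cells given 40 pM IL-6 alongside compound; SIE-controlled beta-lactamase reporter measured as 460/530 nm FRET emission ratio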); conditions: ME-180 SIE beta-lactamase reporter, IL-6 stimulated, 5 h; at 7.69 µM (top of the series) unless noted
In short: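 ME-180 SIE-bla cells; overnight plating; cpd + IL-6 40 pM, 5 h, 37 C; LiveBLAzer 2.5 h RT; 460/530 nm emission ratio. Normalized to 300 pM IL-6 and 125 nM JAK inhibitor controls.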

[5] = target: Glucocorticoid receptor (Homo sapiens) (UniProt P04150); experiment: GR-GFP Redistribution (AID 450;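 active = compounds whose dose series gives a full or clear partial fitted curve of increased nuclear translocation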; note: potency is the fitted concentration of half-maximal effect); conditions: U2OS GR-GFP nuclear translocation, laser cytometry, 2 h
[6] = target: Glucocorticoid receptor (Homo sapiens) (UniProt P04150); experiment: GR-EFC Redistribution (AID 451; calls by dose curve; note: potency is the fitted concentration of half-maximal effect); conditions: CHO-K1 GR-EFC translocation, beta-gal luminescence, 2 h
In short: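 Translocation of GR-ED fusion to nuclear EA restores b-gal, read by luminescence after 1 h room-temperature detection. Engineered CHO-K1 biosensor cells, 1,000/well, exposed 2 h at 37 C to titrations up to 46 uM final.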

[7] = target: Mitogen-activated protein kinase 10 (Mus musculus) (UniProt Q61831); experiment: JNK3 AlphaScreen Assay (AID 530; active = well fitted curve in either direction with a large enough effect, not every such curve was filed as active;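 note: kinase came from lysate of stimulated human HepG2 cells; signal reports phosphorylation of biotinylated GST-cJun 1-79 at Ser73 with 10 µM ATP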); conditions: JNK3 lysate, c-Jun phosphorylation; series mostly up to 57.1 µM
In short: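 Room-temperature AlphaScreen kinase assay; pre-activated HepG2 lysate as JNK3 source, biotin-GST-cJun(1-79) substrate, 10 uM ATP, compound 15 min preincubation.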

[8] = target: Cytochrome P450 3A4 (Homo sapiens) (UniProt P08684); experiment: qHTS Assay for Inhibitors and Substrates of Cytochrome P450 3A4 (AID 884); conditions: recombinant CYP3A4, Luciferin-PPXE luminescence; series mostly up to 57.1 µM; note: potency is the fitted concentration of half-maximal effect; nearly all actives have a fitted effect of over 50% in size
In short: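 20 nM human CYP3A4 with 25 uM Luciferin-PPXE (at KM) in 200 mM KPO4, preincubated 10 min with compound; NADPH regeneration started a 60 min RT reaction. Luciferin detected by luminescence, normalized to 57 uM ketoconazole as full inhibition.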

[9] = target: Cytochrome P450 3A4 (Homo sapiens) (UniProt P08684); experiment: qHTS Assay for Activators of Cytochrome P450 3A4 (AID 885); conditions: recombinant CYP3A4, Luciferin-PPXE luminescence, 60 min; series mostly up to 57.1 µM; note: nearly all actives have a fitted effect of over 65% in size
In short: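 20nM CYP3A4 + 25uM Luciferin-PPXE (=KM), 200mM KPO4; cpd 10 min RT; NADPH regen, 60 min RT; stop w/ detection buffer, 20 min; luminescence. Normalized to 57 uM ketoconazole.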

[10] = target: Dual specificity protein kinase CLK4 (Homo sapiens) (UniProt Q9HAZ1); experiment: qHTS Assay for Inhibitors of CDC-like Kinase 4 (Kinase-Glo Assay) (AID 1770); conditions: recombinant Clk4, Kinase-Glo ATP depletion luminescence; series mostly up to 66.7 µM; note: nearly all actives have a fitted effect of over 65% in size; note: potency is the fitted concentration of half-maximal effect
In short: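 Recombinant human Clk4 (25 nM) phosphorylated RS repeat peptide (100 uM) with 1 uM ATP in Tris pH 7.5/MgCl2/EGTA/DTT/Triton buffer for 4.5 h at room temperature. Residual ATP was quantified by Kinase-Glo luciferase luminescence.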

[11] = target: Dual specificity protein kinase CLK4 (Homo sapiens) (UniProt Q9HAZ1); experiment: qHTS Assay for Inhibitors of CDC-like Kinase 4 (ADP-Glo Assay) (AID 1771); conditions: recombinant CLK4, ADP-Glo luminescence; series mostly up to 80 µM; note: nearly all actives have a fitted effect of over 70% in size; note: potency is the fitted concentration of half-maximal effect
In short: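 Clk4 (25 nM) was incubated 1 hr at room temperature with 100 uM RS repeat peptide and 1 uM ATP in buffer with 2 mM MgCl2, 0.5 mM EGTA, 2.5 mM DTT. ADP formed was quantified by ADP-Glo luminescence.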

[12] = target: Dual specificity protein kinase CLK4 (Homo sapiens) (UniProt Q9HAZ1); experiment: qHTS Assay for Inhibitors of CDC-like Kinase 4 (ADP-FP Assay) (AID 1795); conditions: Transcreener ADP fluorescence polarization; series mostly up to 50 µM; note: nearly all actives have a fitted effect of over 60% in size; note: potency is the fitted concentration of half-maximal effect
In short: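 Recombinant human Clk4 (6.25 nM) phosphorylated RS repeat peptide (100 uM) with 1 uM ATP in Tris pH 7.5/MgCl2/EGTA/DTT/Triton buffer for one hour. ADP was quantified by Transcreener competitive fluorescence polarization against an ADP calibration curve.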

[13] = target: Ubiquitin carboxyl-terminal hydrolase 1 (Homo sapiens) (UniProt O94782); experiment: Inhibitors of USP1/UAF1: Pilot qHTS (AID 504865); conditions: purified USP1/UAF1, Ub-rhodamine cleavage fluorescence; series mostly up to 54.9 µM;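 note: rhodamine fluorescence freed from ubiquitin-rhodamine substrate followed over time; top concentration of the series differs between compounds; nearly all actives have a fitted effect of over 35% in size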
In short: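 USP1/UAF1 complex (1nM) preincubated with compound 15 min at room temperature, then Ub-Rho substrate (150nM final) added. Fluorescence read kinetically at 480/540 nm, 6 reads every 60 seconds. Buffer: 50mM HEPES pH 7.8, 0.5mM EDTA, 0.1 mg/ml BSA, 1mM TCEP, 0.01% Tween-20.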

[14] = Primary qHTS for small molecule stabilizers of the endoplasmic reticulum resident proteome: Secreted ER Calcium Modulated Protein (SERCaMP) assay (AID 1508630); conditions: SH-SY5Y GLuc-SERCaMP (Gaussia luciferase released on ER calcium loss) secretion, thapsigargin, luminescence; series mostly up to 38.4 µM
In short: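 GLuc-SERCaMP-expressing SH-SY5Y cells, pretreated 16 h with compound, are challenged with thapsigargin to empty ER calcium stores; after 4 h, coelenterazine is added directly to the medium and luminescence is imaged.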

[15] = NFAT Signaling Pathway (AID 444; active = well fitted curve in either direction with a large enough effect, not every such curve was filed as active;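 note: carbachol stimulus at about its EC50 of 1 µM final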); conditions: Jurkat NFAT-bla M1, carbachol, beta-lactamase ratio, 5 h; at 7.69 µM (top of the series) unless noted
In short: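 Read-out: CCF4 FRET ratio (460 nm/530 nm) after 1 h RT dye loading, used for %activity and AC50 from titration series. Cells: Jurkat NFAT-β-lactamase/M1 line, treated with compound plus 1 uM carbachol for 5 h, 37 °C.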

[16] = target: 3',5'-cyclic-AMP phosphodiesterase 4B (Homo sapiens) (UniProt Q07343); experiment: qHTS Assay for Inhibitors of PDE-IV (AID 607; active = well fitted activation curve with a large enough effect in the main read-out, with a control signal flat, not every such curve was filed as active); conditions: HEK293 ACTOne CNG channel cells, membrane potential fluorescence; series mostly up to 22.9 µM
In short: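 ACTOne HEK293 cells carry a modified cAMP-gated CNG channel and express endogenous PDE4; plated 1000 cells/well, compounds up to 22.9 uM final. Membrane-potential dye fluorescence (ex 535/em 590) was read; parental cells received 10 uM forskolin + 100 uM RO 20-1724.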

[17] = target: Cytochrome P450 2C19 (Homo sapiens) (UniProt P33261); experiment: qHTS Assay for Inhibitors and Substrates of Cytochrome P450 2C19 (AID 899); conditions: recombinant CYP2C19, luciferin-H EGE luminescence; series mostly up to 57.1 µM; note: potency is the fitted concentration of half-maximal effect; nearly all actives have a fitted effect of over 60% in size
In short: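 5nM enzyme + 10uM Luciferin-H EGE (=KM), 50mM KPO4; cpd pin-transferred, 10 min 37C; NADPH regen, 60 min 37C; stopped w/ luciferin detection reagent, 20 min; luminescence. Normalized to 57uM ketoconazole (AC100).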

Sequence of Lysosomal acid glucosylceramidase (Homo sapiens) (P04062 whole entry, looked up): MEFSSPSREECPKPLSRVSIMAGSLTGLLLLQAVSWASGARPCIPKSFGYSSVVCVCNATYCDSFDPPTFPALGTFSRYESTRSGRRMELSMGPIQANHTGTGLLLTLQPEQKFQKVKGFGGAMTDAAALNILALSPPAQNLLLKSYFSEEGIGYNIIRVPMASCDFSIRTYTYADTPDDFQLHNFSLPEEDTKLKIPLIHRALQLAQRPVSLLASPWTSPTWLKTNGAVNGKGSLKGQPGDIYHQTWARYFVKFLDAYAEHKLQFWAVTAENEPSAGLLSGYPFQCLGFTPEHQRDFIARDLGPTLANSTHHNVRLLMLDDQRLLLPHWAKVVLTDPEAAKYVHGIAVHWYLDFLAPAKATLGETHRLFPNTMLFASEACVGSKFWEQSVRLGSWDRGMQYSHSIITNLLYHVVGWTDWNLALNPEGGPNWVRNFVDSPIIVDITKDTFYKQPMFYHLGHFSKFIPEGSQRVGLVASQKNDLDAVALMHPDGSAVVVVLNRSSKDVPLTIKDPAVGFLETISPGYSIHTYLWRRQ
Sequence of Glucocorticoid receptor (Homo sapiens) (P04150 whole entry, looked up, the tested form may be a part): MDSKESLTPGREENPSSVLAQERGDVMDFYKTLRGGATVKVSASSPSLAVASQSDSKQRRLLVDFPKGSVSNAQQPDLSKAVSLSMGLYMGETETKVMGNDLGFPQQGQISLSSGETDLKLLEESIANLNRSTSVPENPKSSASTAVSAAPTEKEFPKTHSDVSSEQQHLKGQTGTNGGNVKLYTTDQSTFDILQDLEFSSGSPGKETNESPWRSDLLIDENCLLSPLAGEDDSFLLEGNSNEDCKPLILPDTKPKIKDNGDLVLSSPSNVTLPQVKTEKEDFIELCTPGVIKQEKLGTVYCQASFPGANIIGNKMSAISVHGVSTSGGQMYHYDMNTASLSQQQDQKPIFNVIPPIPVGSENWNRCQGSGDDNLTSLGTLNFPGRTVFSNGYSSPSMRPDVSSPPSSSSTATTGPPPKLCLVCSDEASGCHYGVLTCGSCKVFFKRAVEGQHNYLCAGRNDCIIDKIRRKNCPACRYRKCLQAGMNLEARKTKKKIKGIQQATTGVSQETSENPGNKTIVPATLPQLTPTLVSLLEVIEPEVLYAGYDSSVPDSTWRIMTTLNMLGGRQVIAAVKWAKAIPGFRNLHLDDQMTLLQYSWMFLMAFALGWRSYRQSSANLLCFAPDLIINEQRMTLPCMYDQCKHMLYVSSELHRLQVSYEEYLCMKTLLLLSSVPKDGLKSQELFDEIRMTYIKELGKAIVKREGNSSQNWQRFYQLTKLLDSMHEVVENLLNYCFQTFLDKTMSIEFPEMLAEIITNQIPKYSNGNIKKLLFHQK
Sequence of Cytochrome P450 3A4 (Homo sapiens) (P08684 whole entry, looked up): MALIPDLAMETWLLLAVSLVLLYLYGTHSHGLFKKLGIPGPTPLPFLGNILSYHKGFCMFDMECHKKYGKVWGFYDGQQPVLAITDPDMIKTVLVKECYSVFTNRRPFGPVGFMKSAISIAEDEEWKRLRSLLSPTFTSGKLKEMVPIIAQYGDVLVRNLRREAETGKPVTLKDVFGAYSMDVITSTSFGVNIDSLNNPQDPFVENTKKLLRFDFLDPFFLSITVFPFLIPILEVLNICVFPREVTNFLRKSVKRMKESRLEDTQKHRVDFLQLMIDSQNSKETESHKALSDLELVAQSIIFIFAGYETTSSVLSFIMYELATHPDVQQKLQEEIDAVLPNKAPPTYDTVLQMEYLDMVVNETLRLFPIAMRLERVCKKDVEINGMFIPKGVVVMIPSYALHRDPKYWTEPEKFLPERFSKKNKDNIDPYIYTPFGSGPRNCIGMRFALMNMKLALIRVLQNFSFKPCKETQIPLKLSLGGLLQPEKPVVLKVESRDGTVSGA
Sequence of Ubiquitin carboxyl-terminal hydrolase 1 (Homo sapiens) (O94782 whole entry, looked up): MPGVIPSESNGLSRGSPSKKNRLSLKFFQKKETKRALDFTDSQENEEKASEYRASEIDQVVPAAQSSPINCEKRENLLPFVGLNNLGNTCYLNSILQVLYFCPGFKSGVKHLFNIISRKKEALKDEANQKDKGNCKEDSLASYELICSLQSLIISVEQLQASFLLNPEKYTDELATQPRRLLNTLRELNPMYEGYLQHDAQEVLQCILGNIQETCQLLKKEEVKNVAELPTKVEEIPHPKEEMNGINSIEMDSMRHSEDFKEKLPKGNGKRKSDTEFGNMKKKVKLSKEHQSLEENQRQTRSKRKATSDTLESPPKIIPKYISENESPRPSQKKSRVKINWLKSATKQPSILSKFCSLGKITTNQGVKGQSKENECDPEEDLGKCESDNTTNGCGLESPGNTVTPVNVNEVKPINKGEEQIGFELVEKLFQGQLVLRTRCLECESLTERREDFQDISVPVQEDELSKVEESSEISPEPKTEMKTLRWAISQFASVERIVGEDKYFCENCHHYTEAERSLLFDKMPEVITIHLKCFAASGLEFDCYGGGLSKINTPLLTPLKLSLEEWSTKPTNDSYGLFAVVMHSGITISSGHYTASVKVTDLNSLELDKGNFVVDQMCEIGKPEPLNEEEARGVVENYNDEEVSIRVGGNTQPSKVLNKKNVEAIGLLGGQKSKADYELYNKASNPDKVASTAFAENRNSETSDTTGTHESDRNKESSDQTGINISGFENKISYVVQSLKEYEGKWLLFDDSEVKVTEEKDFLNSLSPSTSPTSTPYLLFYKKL
Sequence of 3',5'-cyclic-AMP phosphodiesterase 4B (Homo sapiens) (Q07343 whole entry, looked up): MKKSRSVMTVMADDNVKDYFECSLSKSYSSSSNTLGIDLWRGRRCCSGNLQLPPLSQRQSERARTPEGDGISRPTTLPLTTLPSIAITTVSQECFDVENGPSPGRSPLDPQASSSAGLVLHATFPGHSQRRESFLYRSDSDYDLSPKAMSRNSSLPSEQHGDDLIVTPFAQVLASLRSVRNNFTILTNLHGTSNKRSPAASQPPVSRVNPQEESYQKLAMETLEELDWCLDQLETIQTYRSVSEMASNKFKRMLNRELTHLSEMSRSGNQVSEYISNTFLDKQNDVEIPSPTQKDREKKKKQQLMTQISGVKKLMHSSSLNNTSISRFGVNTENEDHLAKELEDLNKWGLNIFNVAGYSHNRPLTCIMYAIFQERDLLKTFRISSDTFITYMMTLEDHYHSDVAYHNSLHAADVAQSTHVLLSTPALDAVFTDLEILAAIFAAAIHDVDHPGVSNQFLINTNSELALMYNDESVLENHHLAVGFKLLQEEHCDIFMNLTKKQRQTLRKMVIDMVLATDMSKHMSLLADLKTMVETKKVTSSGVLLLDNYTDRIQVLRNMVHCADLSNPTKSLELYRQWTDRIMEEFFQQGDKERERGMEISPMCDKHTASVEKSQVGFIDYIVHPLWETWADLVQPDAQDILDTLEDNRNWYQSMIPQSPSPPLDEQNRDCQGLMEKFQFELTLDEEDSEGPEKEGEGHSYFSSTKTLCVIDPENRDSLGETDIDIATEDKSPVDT
Sequence of Dual specificity protein kinase CLK4 (Homo sapiens) (Q9HAZ1 whole entry, looked up): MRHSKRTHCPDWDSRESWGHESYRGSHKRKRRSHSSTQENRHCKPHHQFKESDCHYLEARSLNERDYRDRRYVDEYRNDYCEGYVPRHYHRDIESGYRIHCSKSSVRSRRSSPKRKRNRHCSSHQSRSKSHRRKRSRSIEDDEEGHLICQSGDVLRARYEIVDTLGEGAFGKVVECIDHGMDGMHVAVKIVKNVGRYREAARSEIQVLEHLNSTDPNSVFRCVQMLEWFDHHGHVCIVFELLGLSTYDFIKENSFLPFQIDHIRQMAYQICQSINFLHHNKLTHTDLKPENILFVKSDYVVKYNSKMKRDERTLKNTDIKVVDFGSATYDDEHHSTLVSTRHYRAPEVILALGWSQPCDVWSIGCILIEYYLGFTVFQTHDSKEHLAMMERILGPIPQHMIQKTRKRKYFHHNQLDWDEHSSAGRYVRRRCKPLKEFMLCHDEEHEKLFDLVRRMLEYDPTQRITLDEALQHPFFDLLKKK
Sequence of Cytochrome P450 2C19 (Homo sapiens) (P33261 whole entry, looked up): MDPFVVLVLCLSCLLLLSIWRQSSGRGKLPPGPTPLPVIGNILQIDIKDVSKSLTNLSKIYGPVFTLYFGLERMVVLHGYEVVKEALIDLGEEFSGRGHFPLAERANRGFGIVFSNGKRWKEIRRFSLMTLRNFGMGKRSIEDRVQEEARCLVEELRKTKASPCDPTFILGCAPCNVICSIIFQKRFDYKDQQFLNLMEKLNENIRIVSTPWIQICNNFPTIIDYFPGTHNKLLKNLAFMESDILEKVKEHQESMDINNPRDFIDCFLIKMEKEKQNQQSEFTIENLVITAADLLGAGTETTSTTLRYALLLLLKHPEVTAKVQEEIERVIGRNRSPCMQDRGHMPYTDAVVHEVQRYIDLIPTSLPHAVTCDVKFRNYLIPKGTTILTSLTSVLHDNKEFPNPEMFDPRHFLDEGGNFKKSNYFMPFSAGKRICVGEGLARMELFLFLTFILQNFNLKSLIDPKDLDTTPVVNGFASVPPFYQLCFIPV
Sequence of Cytochrome P450 1A2 (Homo sapiens) (P05177 whole entry, looked up): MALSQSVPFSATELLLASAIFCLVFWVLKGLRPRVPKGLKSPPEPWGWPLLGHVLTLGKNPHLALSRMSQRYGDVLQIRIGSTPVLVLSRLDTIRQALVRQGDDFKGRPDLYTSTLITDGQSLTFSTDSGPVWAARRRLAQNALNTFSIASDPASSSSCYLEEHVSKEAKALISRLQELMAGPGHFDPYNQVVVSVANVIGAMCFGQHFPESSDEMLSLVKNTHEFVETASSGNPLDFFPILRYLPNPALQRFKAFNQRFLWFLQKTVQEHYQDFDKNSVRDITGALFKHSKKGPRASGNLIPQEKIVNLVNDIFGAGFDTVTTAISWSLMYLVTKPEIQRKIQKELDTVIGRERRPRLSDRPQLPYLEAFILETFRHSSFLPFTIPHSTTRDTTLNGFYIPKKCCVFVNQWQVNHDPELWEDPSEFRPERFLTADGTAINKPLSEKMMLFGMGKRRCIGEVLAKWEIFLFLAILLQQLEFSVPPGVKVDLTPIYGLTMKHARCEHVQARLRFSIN

SMILES	Potency [1]	activity change, negative = inhibition [2]	Potency [3]	activity, negative = inhibition [4]	Potency [5]	Potency [6]	Potency [7]	Potency [8]	Potency [9]	Potency [10]	Potency [11]	Potency [12]	Potency [13]	outcome [14]	activity change, negative = inhibition [15]	Potency [16]	Potency [17]
FC(F)(F)c1ccccc1-c1cncnc1NCc1cccs1	> 11.4 µM	10.5%	20 µM (active)	-1.4%	> 46 µM	> 46 µM	inactive	0.251 µM (active)	inactive	inactive	inactive	inactive	inactive	inactive	–	–	–
COc1ccccc1CNc1ccnc(-c2ccccc2CN(C)C)n1	> 11.4 µM	-7.71%	–	3.25%	> 46 µM	> 46 µM	inactive	–	–	inactive	inactive	inactive	inactive	inactive	-25.2%	–	–
CN(C)c1ncc2nc(-c3ccc(Cl)cc3)c(=O)n(CCC#N)c2n1	> 11.4 µM	7.51%	–	17.6%	> 9.22 µM	> 46 µM	inactive	–	–	inactive	inactive	inactive	inactive	inactive	17.6%	inactive	–
COc1ncc2nc(-c3ccc(Cl)cc3)c(=O)n(Cc3cccs3)c2n1	> 11.4 µM	-16.7%	–	-18.3%	> 9.22 µM	> 46 µM	inactive	–	–	inactive	inactive	inactive	inactive	inactive	2.52%	–	–
COc1ccc(-n2c(=O)c(-c3ccc(F)c(F)c3)nc3cncnc32)cc1	> 11.4 µM	-1.43%	–	-16.2%	> 9.22 µM	> 46 µM	inactive	–	–	inactive	inactive	inactive	inactive	inactive	1.94%	inactive	–
c1ccc(CNc2ncnc3ccc(-c4ccoc4)cc23)cc1	> 11.4 µM	-25%	–	-19.6%	> 46 µM	> 46 µM	inactive	–	–	14.1 µM (active)	12.6 µM (active)	12.6 µM (active)	inactive	inactive	11.4%	inactive	–
COc1ccc(-c2nc3cnc(N(C)C)nc3n(-c3ccccc3)c2=O)cc1	> 11.4 µM	0.239%	–	3.24%	> 9.22 µM	> 46 µM	inactive	–	–	inactive	inactive	inactive	inactive	inactive	3.47%	–	–
Cc1cnc(CNc2nc(-c3c(C)noc3C)nc3ccccc23)cn1	> 11.4 µM	9.21%	–	-4.92%	> 46 µM	> 46 µM	inactive	–	–	inactive	inactive	inactive	inactive	inactive	15%	–	–
COc1ncc2nc(C)c(=O)n(Cc3ccc(F)cc3)c2n1	> 11.4 µM	-12.3%	–	-17.5%	> 9.22 µM	–	inactive	–	–	inactive	inactive	inactive	inactive	inactive	-2.65%	inactive	–
Cc1ccccc1-c1cncnc1Nc1ccccc1	> 11.4 µM	-10.9%	–	16%	> 46 µM	> 46 µM	inactive	–	inactive	inactive	inactive	inactive	inactive	inactive	-1.77%	–	3.16 µM (active)
CN(C)c1ncc2nc(-c3cc(F)cc(F)c3)c(=O)n(C)c2n1	> 11.4 µM	13.4%	–	–	> 9.22 µM	> 46 µM	inactive	–	–	inactive	inactive	inactive	inactive	inactive	2.93%	inactive	–
COc1ccccc1-c1cncnc1Nc1ccccc1	> 11.4 µM	-6.14%	–	5.08%	> 46 µM	> 46 µM	inactive	–	–	inactive	inactive	inactive	inactive	inactive	-4.57%	inactive	–
COc1cccc(Cn2c(=O)c(-c3cc(F)cc(F)c3)nc3cncnc32)c1	> 11.4 µM	0.277%	–	–	> 9.22 µM	–	–	–	–	inactive	inactive	inactive	inactive	inactive	0.731%	–	–
